For 40 sequences, sensor-assay potency score (higher = more potent) results are on record in the OligoGym collection.
Further: reference of the scale not given here.

The first experiment concerns the target ODF3L1. Put plainly: pooled miR-30 sensor sort-seq; sequence = guide strand. As to conditions: shRNA.
TGATCTATGTAGCCCGTGCAGG gave a sensor-assay potency score (higher = more potent) of -1.19.

For the sequence TTGAGGTCCATCACTCTGTATG, the sensor-assay potency score (higher = more potent) is -1.32.

For ATCTTCTCAAAGTAGTACTGGC, the sensor-assay potency score (higher = more potent) was -0.892.

As for TCCTTGTAGAACCAGTTCTTGT, the sensor-assay potency score (higher = more potent) was -1.85.

Consider TCTGCTACTAGAAATCTTGGTC, for which the sensor-assay potency score (higher = more potent) was found to be 0.655.

TCATGATCTATGTAGCCCGTGC showed a sensor-assay potency score (higher = more potent) of -0.361.

For the sequence TTGAACATGGAGATGTCATGAT, the sensor-assay potency score (higher = more potent) was determined as 0.585.

The sequence TAAGCTGGTGCCTTGAACATGG gave a sensor-assay potency score (higher = more potent) of 0.328.

The sequence TTGTGCACAGTGACCTGCTGGA came in with a sensor-assay potency score (higher = more potent) of 0.448.

Turning to TGTCATGATCTATGTAGCCCGT, the sensor-assay potency score (higher = more potent) is -0.612.

The next experiment deals with ODF4. Described as above. As to conditions: shRNA.
As to TCTTCTACTGAGCCGAAACTGC, the sensor-assay potency score (higher = more potent) was -1.39.

Regarding TCTGTGATCGTCTGTGCCCTTG, the sensor-assay potency score (higher = more potent) was -0.736.

Sequence TTCCAGGTCTCTGATGTTGGTC returned a sensor-assay potency score (higher = more potent) of -1.05.

TTCTACTGAGCCGAAACTGCTG yielded a sensor-assay potency score (higher = more potent) of -0.397.

In the case of TCTACTGAGCCGAAACTGCTGC, the sensor-assay potency score (higher = more potent) is 0.472.

For the sequence TTGGTCTCTTTCTCCTTCTGAC, the sensor-assay potency score (higher = more potent) is -0.95.

TATAGGATAAGCACCAGCCAAC showed a sensor-assay potency score (higher = more potent) of -1.15.

Turning to TTGAAGTAGCAAAGGATCGCGC, the sensor-assay potency score (higher = more potent) came to 0.0925.

TAGCAAAGGATCGCGCAGGTGA: the sensor-assay potency score (higher = more potent) was -0.209.

TCTCTTTCTCCTTCTGACCTGG gave a sensor-assay potency score (higher = more potent) of -0.166.

Another experiment addresses OGDHL. The description is as above. As to conditions: shRNA.
Take TTGCTCATCTGCAGGAACCTTT: the sensor-assay potency score (higher = more potent) is -0.719.

Regarding TACATCTCCTCCATGTAACTGG, the sensor-assay potency score (higher = more potent) is -0.405.

Sequence TTCAGCACAGGCACCTGTCTGT showed a sensor-assay potency score (higher = more potent) of 0.114.

Sequence TTCTACTTTGGTACACATGAGC yielded a sensor-assay potency score (higher = more potent) of -0.678.

TTCTTGGTCATGTCCGCACGGC had a sensor-assay potency score (higher = more potent) of -0.866.

Turning to TTTGAATCTACAGATAAGCGAG, the sensor-assay potency score (higher = more potent) is -0.201.

For the sequence TGGAGAACTGCATCACACCAGG, the sensor-assay potency score (higher = more potent) was -1.03.

For TAAGCCTCCTCACAGATCCGGT, the sensor-assay potency score (higher = more potent) is -0.839.

Sequence TTGAATCTACAGATAAGCGAGG displayed a sensor-assay potency score (higher = more potent) of -0.941.

Sequence TTCATAGGCACACACGTCCTGC showed a sensor-assay potency score (higher = more potent) of -1.24.

With TTGACCACGATCCAGTTGCAGT, the sensor-assay potency score (higher = more potent) was -1.4.

Regarding TACTTTGGTACACATGAGCTGT, the sensor-assay potency score (higher = more potent) was -0.325.

The target of the next experiment is OLFML2A. The experiment is described as above. The conditions noted are these: shRNA.
For TTTCCATAGTAGTAGTTGGTGA, the sensor-assay potency score (higher = more potent) was -0.818.

TAGCTTGTACATGTTACTCCAG came in with a sensor-assay potency score (higher = more potent) of -0.555.

Take TTATACTTGACTTTGTTCTAAA: the sensor-assay potency score (higher = more potent) was -0.893.

For TTCAAACATACAGACATCCAGG, the sensor-assay potency score (higher = more potent) was -0.00393.

In turn, TAACTTTTAAAAATCAGCCTAT returned a sensor-assay potency score (higher = more potent) of -0.201.

The sequence TTGTAGGGTAGCTTGTACATGT displayed a sensor-assay potency score (higher = more potent) of -0.494.

TTGTAGTAGGTGAAGCCCCGGA displayed a sensor-assay potency score (higher = more potent) of -0.647.

The sequence TTGTAGTCGATCTGGGTGGTGT registered a sensor-assay potency score (higher = more potent) of -0.246.
